From PubChem BioAssay come the findings set out here.

Active and inactive are the calls of the source. Unless noted, no rule for the calls is given here.

Test [1] can be described thus: compounds binding Alexa647 anti-His antibody – biochemical, small-molecule microarray, 635 nm fluorescence, artefact control for SMM control protein annotation, primary screen (AID 1128).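 Also: score merges feature fluorescence with signal-to-noise for each printed compound spot.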 Conditions: higher = more signal.
Test [2] concerns Human papillomavirus type 1a E7 protein (residues 1-88). The experiment in a line: HPV1a E7 small-molecule binders, primary screen, biochemical, small-molecule microarray, residues 1-88, 635 nm (AID 1129). As to conditions: small-molecule microarray binding, fluorescence 635 nm; higher = more signal.
Test [3] concerns the target Focal adhesion kinase 1 (Homo sapiens) (UniProt Q05397). The experiment in a line: PTK2 protein binding on printed compound slides – biochemical, small-molecule microarray, 635/667 nm fluorescence, BSA, DTT, primary screen (AID 1130).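 Also: composite of spot emission at 667 nm and signal to noise over triplicate slides.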 As to conditions: 635 nm fluorescence, higher = more signal.
The test system of test [4] is Fibrinogen (Alexa647-labelled). Description: Alexa647-fibrinogen binding to printed small molecules – biochemical, small-molecule microarray, 635/667 nm fluorescence, artefact control for SMM control-protein annotation, profiling panel (AID 1131).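 Also: z-score merges 667 nm fluorescence with per-spot signal-to-noise over triplicate slides.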 As to conditions: fibrinogen-A647 binding fluorescence, higher = more signal.
Test [5] concerns the target Follistatin (Homo sapiens) (UniProt P19883). The experiment in a line: FST protein binding to printed compounds – biochemical, small-molecule microarray, 635/667 nm fluorescence, primary screen (AID 1132). Conditions: 635 nm fluorescence, higher = more signal.
The target in test [6] is Fibroblast growth factor 2 (Homo sapiens) (UniProt P09038). Description: basic fibroblast growth factor binding to printed compounds – biochemical, small-molecule microarray, 635/667 nm fluorescence, primary screen (AID 1133). As to conditions: FGF2, fluorescence 635/667, higher = more signal.
Fibroblast growth factor 2 (Homo sapiens), sequence (P09038 whole entry, looked up): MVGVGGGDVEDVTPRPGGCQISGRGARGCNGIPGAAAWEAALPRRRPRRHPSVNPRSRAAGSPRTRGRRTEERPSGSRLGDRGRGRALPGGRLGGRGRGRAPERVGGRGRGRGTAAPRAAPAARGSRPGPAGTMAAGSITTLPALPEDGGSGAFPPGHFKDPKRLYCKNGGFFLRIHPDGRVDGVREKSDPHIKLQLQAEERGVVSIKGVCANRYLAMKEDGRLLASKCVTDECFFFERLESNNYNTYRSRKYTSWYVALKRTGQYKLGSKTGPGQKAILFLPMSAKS
Test [7] is described as follows: JC-1 mitochondrial potential readout, lung cancer cells – cell-based, A549, JC-1 fluorescence, basal, 24 h, 100 nL, profiling panel (AID 1138).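 Also: A549 lung adenocarcinoma cells under basal conditions with no added stimulus; test concentration not given here.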 As to conditions: higher = more signal.
In test [8] the test system is Lefty1. Description: Lefty1 protein binding to printed compounds – biochemical, small-molecule microarray, 635/667 nm fluorescence, primary screen (AID 1139). Conditions: fluorescence 635/667, higher = more signal.
Test [9] relates to wheat germ agglutinin (Triticum aestivum), Alexa647-labelled. Description: Alexa647-WGA lectin binding to printed small molecules – biochemical, small-molecule microarray, 635/667 nm fluorescence, artefact control for SMM control-protein annotation, profiling panel (AID 1140).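 Also: score merges 667 nm feature emission with signal to noise over triplicate slides.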 As to conditions: WGA-A647 binding, 635 nm fluorescence, higher = more signal.
The target of test [10] is Luciferin 4-monooxygenase (Photinus pyralis) (UniProt P08659). The experiment in a line: inhibition of purified Photinus pyralis luciferase – biochemical, luminescence, purified enzyme, 2006 set, primary screen (AID 1141).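 Also: cell-free assay with purified firefly luciferase at 100 ng per well in PBS; test concentration not given here.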 As to conditions: purified firefly luciferase, SteadyGlo luminescence, 30 min; higher = more signal, called active from +8 up or from −8 down.
Luciferin 4-monooxygenase (Photinus pyralis), sequence (P08659 whole entry, looked up): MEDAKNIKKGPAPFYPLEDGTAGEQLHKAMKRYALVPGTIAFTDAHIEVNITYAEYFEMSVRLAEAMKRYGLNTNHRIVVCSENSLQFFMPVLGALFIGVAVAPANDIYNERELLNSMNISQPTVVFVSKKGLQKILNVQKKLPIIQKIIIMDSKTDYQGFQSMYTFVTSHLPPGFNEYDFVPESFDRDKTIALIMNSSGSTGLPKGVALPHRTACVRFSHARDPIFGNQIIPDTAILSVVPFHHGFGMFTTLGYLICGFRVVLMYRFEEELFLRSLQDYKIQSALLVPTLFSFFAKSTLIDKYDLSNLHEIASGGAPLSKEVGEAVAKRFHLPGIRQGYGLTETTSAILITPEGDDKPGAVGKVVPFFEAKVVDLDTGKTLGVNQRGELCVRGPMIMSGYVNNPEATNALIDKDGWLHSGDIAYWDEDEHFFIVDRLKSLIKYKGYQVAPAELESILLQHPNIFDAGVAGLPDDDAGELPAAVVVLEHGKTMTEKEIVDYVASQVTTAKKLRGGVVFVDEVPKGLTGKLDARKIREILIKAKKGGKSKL
Test [11] has as its system Wnt5a (protein binding on small-molecule microarray). Description: small molecules binding Wnt5a protein – biophysical, small-molecule microarray, 635/667 nm fluorescence, primary screen (AID 1142).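 Also: fluorescence read at 667 nm with signal to noise per printed feature.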 Conditions: 635 nm fluorescence, higher = more signal.
Test [12] is described as follows: ATP-based viability of Huh7 replicon cells – cell-based, CellTiter-Glo luminescence, basal, 48 h, cytotoxicity control for HCV replication inhibitor project, primary screen (AID 1143).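 Also: Huh7 hepatoma cells carrying a hepatitis C replication reporter with no stimulus; test concentration not given here.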 Conditions: higher = more signal, called active from +8 up or from −8 down. Background: In antiviral work, replicon cells carry a viral genome segment that copies itself.
The nature of test [13]: Pseudomonas biofilm growth suppression – PAO1 strain, BacTiter-Glo luminescence, LB-PBS, primary screen (AID 1144). Conditions: P. aeruginosa PAO1 biofilm, 12 h, higher = more signal.
Test [14] in a line: basal CRE-LacZ reporter activity in PC12 – cell-based, unstimulated, primary screen (AID 1145). Conditions: no forskolin, luminescence, 4.5 h, higher = more signal, called active from +8 up or from −8 down.
The nature of test [15]: forskolin-driven CRE-LacZ activity in PC12 – cell-based, CRE-LacZ reporter, forskolin-stimulated, primary screen (AID 1146).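 Also: PC12 cells with 6xCRE LacZ reporter stimulated by forskolin 10 µM; beta-galactosidase reporter signal reflecting CREB driven transcription.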 Conditions: luminescence, 4.5 h, higher = more signal, called active from +8 up or from −8 down.
In test [16] the target is Streptavidin (Streptomyces avidinii) (UniProt P22629). The experiment in a line: compounds binding control protein streptavidin – biophysical, small-molecule microarray, 635/667 nm fluorescence, artefact control for SMM compound annotation, primary screen (AID 1147).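 Also: signal reflects streptavidin binding to arrayed compounds as a control protein.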 As to conditions: higher = more signal.
Streptavidin (Streptomyces avidinii), sequence (P22629 whole entry, looked up): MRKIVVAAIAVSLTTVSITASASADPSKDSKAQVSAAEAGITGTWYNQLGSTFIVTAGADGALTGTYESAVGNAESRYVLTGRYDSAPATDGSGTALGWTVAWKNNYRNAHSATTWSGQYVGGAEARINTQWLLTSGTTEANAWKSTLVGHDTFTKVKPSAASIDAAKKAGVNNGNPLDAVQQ
The nature of test [17]: probe aInhba binding on compound microarray – biochemical, small-molecule microarray, 635/667 nm fluorescence, primary screen (AID 1148).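 Also: score merges 667nm spot fluorescence with signal-to-noise for antibody binding to printed compounds.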 Conditions: higher = more signal.
For test [18], the target named is Torsin-1A (Homo sapiens) (UniProt O14656). The experiment in a line: TOR1A wild-type binding on microarray – cell lysate, small-molecule microarray, lysate, 635/667 nm, primary screen (AID 1149). Conditions: COS7 hTOR1A-WT lysate, 635 nm fluorescence, higher = more signal.
Torsin-1A (Homo sapiens), sequence (O14656 whole entry, looked up): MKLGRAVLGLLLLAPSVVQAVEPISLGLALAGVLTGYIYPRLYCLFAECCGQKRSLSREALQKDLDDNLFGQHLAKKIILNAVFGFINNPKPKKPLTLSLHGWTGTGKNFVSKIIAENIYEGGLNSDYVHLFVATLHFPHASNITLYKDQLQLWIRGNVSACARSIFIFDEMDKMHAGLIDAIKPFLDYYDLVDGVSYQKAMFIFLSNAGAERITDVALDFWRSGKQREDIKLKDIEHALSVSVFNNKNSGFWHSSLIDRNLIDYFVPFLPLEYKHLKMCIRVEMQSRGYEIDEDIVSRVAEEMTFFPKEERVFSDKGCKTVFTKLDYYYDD
For test [19] the target is unchanged. The experiment in a line: torsin A mutant lysate binding on microarrays – cell lysate, small-molecule microarray, COS7 lysate, 635/667 nm fluorescence, primary screen (AID 1150).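 Also: score pools 667 nm emission and signal to noise measuring lysate protein binding.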 Conditions: COS7 hTOR1A mutant lysate, 635 nm fluorescence, higher = more signal.
For test [20], the system named is Sonic hedgehog protein (Shh). Description: Sonic hedgehog microarray binding compounds – biochemical, small-molecule microarray, 635/667 nm fluorescence, primary screen (AID 1151).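 Also: Shh protein binding to compounds spotted on small-molecule microarray slides; score combines spot fluorescence intensity with signal-to-noise across triplicate slides.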 As to conditions: 635 nm fluorescence, higher = more signal.

Follistatin (Homo sapiens), sequence (P19883 whole entry, looked up): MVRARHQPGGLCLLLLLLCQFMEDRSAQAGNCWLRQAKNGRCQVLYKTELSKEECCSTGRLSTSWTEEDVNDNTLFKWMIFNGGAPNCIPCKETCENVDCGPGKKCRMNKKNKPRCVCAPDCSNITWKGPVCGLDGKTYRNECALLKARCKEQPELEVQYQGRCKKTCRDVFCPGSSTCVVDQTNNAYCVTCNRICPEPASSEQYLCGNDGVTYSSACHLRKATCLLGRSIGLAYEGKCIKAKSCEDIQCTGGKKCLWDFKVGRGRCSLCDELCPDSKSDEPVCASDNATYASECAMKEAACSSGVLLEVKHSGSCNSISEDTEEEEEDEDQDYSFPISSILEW
Focal adhesion kinase 1 (Homo sapiens), sequence (Q05397 whole entry, looked up): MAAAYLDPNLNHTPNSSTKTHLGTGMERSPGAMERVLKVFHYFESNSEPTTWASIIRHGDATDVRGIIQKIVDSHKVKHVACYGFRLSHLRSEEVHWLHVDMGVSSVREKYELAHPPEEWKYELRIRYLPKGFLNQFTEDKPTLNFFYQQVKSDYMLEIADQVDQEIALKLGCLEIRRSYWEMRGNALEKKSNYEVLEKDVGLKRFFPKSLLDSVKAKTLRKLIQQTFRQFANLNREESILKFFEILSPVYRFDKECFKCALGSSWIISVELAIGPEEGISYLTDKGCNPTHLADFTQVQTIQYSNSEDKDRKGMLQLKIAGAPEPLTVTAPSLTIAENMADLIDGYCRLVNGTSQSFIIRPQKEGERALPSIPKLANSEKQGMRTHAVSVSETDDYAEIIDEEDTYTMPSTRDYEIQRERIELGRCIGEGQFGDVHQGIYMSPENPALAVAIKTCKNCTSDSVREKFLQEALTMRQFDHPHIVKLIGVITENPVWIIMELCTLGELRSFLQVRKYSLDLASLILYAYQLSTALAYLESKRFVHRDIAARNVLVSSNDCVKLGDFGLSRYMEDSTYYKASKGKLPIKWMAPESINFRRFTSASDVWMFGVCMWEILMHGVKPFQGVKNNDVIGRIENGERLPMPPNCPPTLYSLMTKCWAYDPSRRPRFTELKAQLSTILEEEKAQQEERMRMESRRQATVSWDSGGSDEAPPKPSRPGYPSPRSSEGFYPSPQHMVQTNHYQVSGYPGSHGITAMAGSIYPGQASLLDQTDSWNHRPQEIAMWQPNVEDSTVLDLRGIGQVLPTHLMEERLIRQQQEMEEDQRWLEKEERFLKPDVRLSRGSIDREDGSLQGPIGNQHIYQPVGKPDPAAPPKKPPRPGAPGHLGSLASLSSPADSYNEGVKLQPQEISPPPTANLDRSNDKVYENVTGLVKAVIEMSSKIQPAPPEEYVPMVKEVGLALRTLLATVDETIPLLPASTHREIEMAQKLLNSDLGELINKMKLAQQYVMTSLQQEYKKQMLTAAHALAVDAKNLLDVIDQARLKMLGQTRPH

Consider `COc1ccc([Si](C)(C)[C@H]2[C@H](CC(=O)N3CCC[C@H]3CO)O[C@@]3(C(=O)N(Cc4cccc(N5C(=O)c6cccc7cccc5c67)c4)c4ccccc43)[C@@H]2C)cc1`, for which the composite z-score in [1] came to 0.874; in test [2], 0.614; in [3] it was 0.209; in [4], 0.94; in test [5] it was 1.17; in [6], 0.7. For the same compound, the composite z-score in test [8] amounted to 1.52; in test [9] it was 0.571; in test [11], 1.08; in test [16], 0.309; in test [17], 0.392; in test [18] it was 0.84. Besides, the composite z-score in test [19] is 0.836; in [20] it was 2.21. The z-score was 1.57 in [7]; -0.75 (inactive) in [10]; -3.59 (inactive) in test [12]; 0.346 (inactive) in [13]; 1.46 (inactive) in [14]; 1.16 (inactive) in [15].
As to `C=CCC(OC(C)=O)[C@@H]1[C@@H](N(Cc2ccc(-c3ccccc3)cc2)C(=O)Cc2ccc(F)cc2)c2cc(OCCCO)ccc2N1C(=O)c1ccc(-c2ccccc2)cc1` (stereo not given in full), the composite z-score in [1] was -0.414; in test [2] it was -1.03; in [3] it was -0.0744; in test [4] it was 0.259; in [5], 0.267; in test [6], -0.297. For the same compound, the composite z-score is -0.0123 in test [8]; -0.217 in test [9]; -0.163 in test [11]; 0.711 in test [16]; -0.157 in test [17]; -0.628 in [18]. For the same compound, the composite z-score in test [19] was -0.222; in test [20], 0.249. In addition, the z-score in test [7] was 0.796; in test [10], 1.03 (inactive); in [12], -1.13 (inactive); in test [13] it was -0.757 (inactive); in test [14], -1.23 (inactive); in test [15], -0.0988 (inactive).
Consider `O=C1O[C@H](c2ccccc2)[C@H](c2ccccc2)N2[C@H]1[C@@H](C(=O)O)[C@]1(C(=O)Nc3ccc(C#CCCO)cc31)[C@H]2c1ccc(O)cc1`, for which the composite z-score in [1] is 0.0887; in test [2], 0.0227; in test [3], 0.724; in [4], -0.862; in test [5], 0.771; in test [6] it was -0.317. In addition, the composite z-score in test [8] is -0.279; in [9], 0.349; in [11], -0.0604; in test [16] it was -0.668; in test [17] it was 0.161; in [18], 0.309. Moreover, the composite z-score in [19] was determined as 0.499; in test [20] it was 0.0441. For the same compound, the z-score in test [7] was 1.07; in test [10], -1.72 (inactive); in [12] it was -1.04 (inactive); in test [13], 0.301 (inactive); in [14], -1.28 (inactive); in [15], -1.37 (inactive).
As for `COc1ccc(CCNC(=O)[C@@]2(C)c3ccccc3C(=O)N(Cc3cc(F)cc(C(F)(F)F)c3)[C@H]2c2ccc(CO)cc2)cc1`, the composite z-score in test [1] is 0.421; in test [2] it was 0.682; in test [3] it was 0.212; in test [4], 0.0066; in [5], 0.179; in [6], 0.132. The composite z-score in test [8] was -0.953; in [9], 0.606; in test [11], 0.126; in test [16], -0.55; in test [17], -0.0791; in test [18], -0.621. For the same compound, the composite z-score in test [19] is -0.0937; in [20] it was -0.0895. For the same compound, the z-score was -0.233 in test [7]; -0.947 (inactive) in test [10]; -4.52 (inactive) in test [12]; 1.3 (inactive) in test [13]; 0.001 (inactive) in [14]; -1.28 (inactive) in [15].
As to `COC(=O)[C@@]1(Cc2ccc(OC)cc2)[C@H]2c3cc(C(=O)N4CCCC4)n(Cc4ccccc4)c3C[C@H]2CN1C(=O)c1ccccc1`, the composite z-score is 3 in test [1]; 1.25 in test [2]; 1.32 in test [3]; 1 in test [4]; 0.506 in test [5]; -0.368 in test [6]. The composite z-score is -0.292 in test [8]; 1.1 in test [9]; 2.34 in test [11]; 2.04 in [16]; 1.76 in test [17]; -0.0218 in test [18]. Besides, the figures for the composite z-score in test [19] and in [20] were 0.107 and -0.442, respectively. The z-score in test [7] is 0.581; in test [10] it was 2.01 (inactive); in test [12], -2.68 (inactive); in [13], 0.888 (inactive); in test [14], 0.194 (inactive); in [15], -0.754 (inactive).
